# Measured values reported in PubChem BioAssay AID492949 (National Center for Advancing Translational Sciences (NCATS), 2010).
# Inconclusive results are not listed. Values without a mark were called inactive. The source made the active and inactive calls. Calls follow the shape of the dose curve; as a rule, active = well fitted activation curve with a large enough effect; inconclusive = small, poorly fitted or top-dose-only effect; inactive = no such curve, though single readings can be large or run the other way.
# Molecular target: Relaxin receptor 1 (Homo sapiens) (UniProt Q9HBX9)
# Sequence (Q9HBX9 whole entry, looked up): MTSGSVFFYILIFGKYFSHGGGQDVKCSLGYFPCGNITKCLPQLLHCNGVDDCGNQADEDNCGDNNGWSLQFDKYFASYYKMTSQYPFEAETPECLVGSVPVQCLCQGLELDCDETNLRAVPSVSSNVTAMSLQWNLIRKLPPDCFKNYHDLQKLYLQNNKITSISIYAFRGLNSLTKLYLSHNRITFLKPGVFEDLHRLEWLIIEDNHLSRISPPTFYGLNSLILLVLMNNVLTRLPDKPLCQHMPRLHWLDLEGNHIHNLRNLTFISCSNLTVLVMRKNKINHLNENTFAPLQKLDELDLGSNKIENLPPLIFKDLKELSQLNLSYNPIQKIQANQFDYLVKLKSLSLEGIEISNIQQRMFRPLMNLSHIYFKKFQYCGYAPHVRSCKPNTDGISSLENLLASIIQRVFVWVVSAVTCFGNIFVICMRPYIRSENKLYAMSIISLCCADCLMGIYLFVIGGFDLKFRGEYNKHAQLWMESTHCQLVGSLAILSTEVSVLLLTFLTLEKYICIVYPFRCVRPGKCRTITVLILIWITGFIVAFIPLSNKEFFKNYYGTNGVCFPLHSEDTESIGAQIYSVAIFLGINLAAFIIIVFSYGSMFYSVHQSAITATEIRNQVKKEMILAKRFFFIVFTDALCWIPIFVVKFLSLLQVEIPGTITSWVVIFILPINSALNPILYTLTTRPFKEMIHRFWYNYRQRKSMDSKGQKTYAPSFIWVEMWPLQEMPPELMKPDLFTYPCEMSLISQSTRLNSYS
# Assay: qHTS Assay for Agonists of the Relaxin Receptor RXFP1: THP1 Hit Validation; also: nearly all actives have a fitted effect of over 60% in size;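 as to activation: 0% = buffer alone basal and 100% = 29 nM porcine relaxin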
# Conditions: THP1-RXFP1 cells, cAMP TR-FRET, 30 min; series mostly up to 115 µM; activation: at the top concentration
# In short: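 RXFP1-THP1 cells, 2000/well, + Ro 20174 (PDE4 inhib.); cpd 30 min 37C. Lysis + cAMP-d2/anti-cAMP cryptate, 30 min RT, HTRF 665/615. Norm: buffer vs 29 nM porcine relaxin; Hill EC50.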
# Potency is read from the fitted curve at half-maximal effect.
Compound,Potency,activation
COc1ccc(Cl)cc1-c1n[nH]c(=S)o1,6.15 µM (active),–
CC1CCCCN1C(=O)c1ccccc1NC(=O)c1ccco1 (stereo not drawn),–,-1.74% [at 125 µM]
COc1ccc(OC)c(CNC(=O)C2CCN(C(=O)N(C)C)CC2)c1,–,-4.27%
CN(Cc1ccccc1)C(=O)c1ccccc1NC(=O)c1ccco1,–,-1.61% [at 125 µM]
CCc1nnc(NC(=O)CSc2nc(C)nc3c2c(=O)n(C)c(=O)n3C)s1,10.9 µM (active),–
O=C(Nc1ccccc1C(=O)NCc1ccco1)c1ccccc1,–,7.28% [at 125 µM]
CCN(CC)CCCCCC(=O)Nc1ccccc1C(=O)Nc1ccccc1,–,-4.7% [at 125 µM]
CCNc1nc(NCC)nc(N(C)/N=C/c2ccco2)n1,–,-2.12%
O=C(Nc1ccccc1C(=O)N1CCCCC1)c1ccco1,–,1.27% [at 125 µM]
CC(C(=O)OCC(=O)N(C)C1(C#N)CCCCC1)N1C(=O)c2ccccc2C1=O (stereo not drawn),15.4 µM (active),–
O=c1c2ccccc2cnn1Cc1n[nH]c(=S)n1-c1ccc(F)c(Cl)c1,12.3 µM (active),–
Cc1ccc(CN(C)C(=O)c2ccccc2NC(=O)c2ccccc2)o1,–,6.8% [at 125 µM]
Cc1cc(Br)c2nc3c(c(C(=O)O)c2c1)CCCCC3,3.08 µM (active),–
O=C(Nc1ccccc1C(=O)Nc1ccccc1)c1ccco1,–,11.7% [at 125 µM]
COC(=O)c1c(N2C(=O)CC(Sc3ncccc3C(=O)O)C2=O)sc(C)c1C (stereo not drawn),–,-8.48%
CCC1(C)Cc2c(sc3c2c2ncnn2c2nnc(SCC(=O)NCc4ccco4)n32)CO1 (stereo not drawn),11 µM (active),–
C=CCSc1nc2c(c(=O)[nH]1)C(C(C)C)C(C#N)=C(N)O2 (stereo not drawn),–,-4.28%
O=C(Nc1ccccc1C(=O)NCCc1ccc(O)cc1)c1ccco1,–,-0.992% [at 125 µM]
